# Mcl1 Noxa PPI = disrupts binding of human Mcl-1 to Noxa peptide | inhibition, % at 21.7 µM | 220,000 tested, 1.5% active | Q07820 | TR-FRET Mcl-1/Noxa peptide binding, 2 h;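 active = compounds that cut the protein-peptide binding signal by more than 50% relative to plate controls in a single-dose test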;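 also: His-tagged Mcl-1 with rhodamine Noxa BH3 peptide and terbium anti-His antibody; 0% = Mcl-1 plus Noxa peptide wells and 100% = peptide-only wells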
# MCL1 BIM primary = inhibitors of human MCL1 binding to BIM-BH3 peptide; 320,000 tested, 0.68% active; GST-MCL1 / FITC-Bim-BH3 fluorescence polarization; inhibition, % at 10.9 µM; AID 2057; Q07820;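 active = inhibition above the mean inhibition of all tested compounds plus 3 SD, set per campaign, cut at about 40% in these data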;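 also: 0% = DMSO wells and 100% = unlabeled Bim-BH3 peptide control; higher means more loss of mP so more displacement of Bim peptide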
# Mcl1 Bid PPI = Mcl-1/Bid interaction inhibition | 220,000 tested, 0.97% active | TR-FRET Mcl-1/Bid-Dy647 peptide binding, 1536-well | inhibition, % at 21.7 µM | Q07820 | AID 1021;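 active = compounds that cut the binding signal by more than half at the single screening dose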;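 also: His-tagged Mcl-1 with europium anti-His antibody binding Bid BH3 peptide; 0% = Mcl-1 plus peptide wells and 100% = peptide-only wells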
# Mcl-1 Bim block = human Bim-Mcl-1 interaction inhibition | Bead-based flow cytometry, Bim peptide-Mcl-1 binding | inhibition, % at 10 µM | 190,000 tested, 0.1% active; in the data active = inhibition above about 40%;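 also: 0% = no compound tracer wells and 100% = peptide blocker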
# GLD-1 TGE inh = GLD-1-TGE RNA interaction inhibition (C. elegans); Q17339; purified GLD-1 + fluorescein TGE RNA, fluorescence polarization; inhibition, % at 5.96 µM; 320,000 tested, 0.44% active; AID 2280;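 active = percent inhibition above a per-plate cutoff, the plate mean of test compounds plus 3 SD, cut at about 30% in these data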;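 also: 0% = DMSO wells with GLD-1 and probe and 100% = wells lacking GLD-1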
# Bcl-xL primary = blocks human Bcl-xL binding to Bim BH3 peptide; Q07817; GST-Bcl-xL / FITC-Bim BH3 peptide fluorescence polarization; inhibition, % at 10.9 µM; 320,000 tested, 0.7% active;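 active = inhibition above the mean of all tested compounds plus 3 SD, cutoff set per campaign, cut at about 30% in these data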;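 also: 0% = DMSO wells and 100% = unlabeled Bim-BH3 peptide competitor; inhibitors lower millipolarization by displacing the labeled peptide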
# Target sequence (Q07817 whole entry, looked up): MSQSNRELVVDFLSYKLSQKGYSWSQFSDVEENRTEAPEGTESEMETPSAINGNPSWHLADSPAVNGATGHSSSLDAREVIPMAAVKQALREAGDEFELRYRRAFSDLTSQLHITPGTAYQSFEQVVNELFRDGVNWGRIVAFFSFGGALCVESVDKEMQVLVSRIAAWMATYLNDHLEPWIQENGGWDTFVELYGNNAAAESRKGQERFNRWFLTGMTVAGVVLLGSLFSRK
# Numbers without * were called inactive; · = no result shown; ! = not active in a repeat. In the library only some 2.3% were active in any assay of this set; here they are far more common.
SMILES,Mcl1 Noxa PPI,MCL1 BIM primary,Mcl1 Bid PPI,Mcl-1 Bim block,GLD-1 TGE inh,Bcl-xL primary
O=C(NCCc1ccccc1)c1ccc(NCC2CCCO2)c([N+](=O)[O-])c1 (centres undefined),-1.5,5.4,-22.7,3.0,-2.1,6.6
CC(=O)Nc1cc(NC(C)=O)cc(C(=O)N2CCCC3CCCCC32)c1 (centres undefined),·,13.6,·,·,-13.7,7.8
CCNc1ccc2c(Cl)cc(=O)oc2c1,1.4,-8.1,96.9*,-1.0,-1.5,0.2
O=[N+]([O-])c1ccc(/C=N/NC(=S)Nc2ccc(Cl)cc2Cl)s1,87.5*,-3.4,79.6*,·,-12.2,-4.2
COc1cc2[nH]c(=S)nc(Nc3ccc(NC(C)=O)cc3)c2cc1OC,78.4*,24.3,-78.9,33.0,-0.8,25.0
CC1CCCN(C(=O)Cn2nnc(-c3ccc([N+](=O)[O-])cc3)n2)C1 (centres undefined),·,2.6,·,·,6.8,4.2
CCN(CC)C(=O)c1c[nH]c2ccc(S(=O)(=O)Nc3cc(C)cc(C)c3)cc2c1=O,23.5,6.9,54.6*,-2.0,4.1,5.2
Cc1ccc(Nc2nc(-c3ccc(O)c(O)c3)cs2)nc1,54.2*,·,-12.3,1.0,·,·
Cc1ccc2c(c1)N(CC(=O)N1CCCCC1)C(=O)C(C)O2 (centres undefined),·,4.6,·,·,1.3,2.3
CC1(C)Cc2cccc(OCC(=O)OCC(=O)Nc3ccccc3)c2O1,·,1.2,·,·,0.3,-7.6
O=C1N=c2ccccc2=C1c1c(O)n(-c2cccc(F)c2)[nH]c1=O,102.3*,22.8,72.7*,-10.0,0.1,14.6
COc1cc(C2Nc3cccc4cccc(c34)N2)cc(OC)c1OC(C)=O,82.5*,45.5*,12.4,10.0,10.2,38.8*
COc1ccc(C)cc1Nc1n[n+](C)c(-c2ccc(O)cc2O)s1,·,7.9,·,·,-3.5,0.8
O=C(CN1C(=O)NC2(CCCCC2)C1=O)Nc1ccc(F)cc1,12.7,-1.1,-7.1,2.0,-1.5,-6.3
CCN1CCCC1CNc1ncnc2c1[nH]c1ccc(Cl)cc12 (centres undefined),72.6*,3.2,6.2,-2.0,0.8,2.4
CC(=O)NC1C(=O)N=C(SCC(=O)NC(C)c2ccccc2)NC1=O (centres undefined),25.2,3.1,55.5*,-1.0,1.5,1.7
O=c1nc(Nc2ccccc2)sc2ccc([N+](=O)[O-])cc12,54.4*,4.6,2.3,-11.0,3.3,5.2
COc1ccccc1-c1nnc(NC(=O)c2ccc3c(c2)OCO3)s1,13.9,-1.8,62.6*,-2.0,3.5,-2.7
CCOc1cc(/C=N/Nc2nn3cnnc3c3ccccc23)ccc1O,56.2*,12.1,-71.8,·,-3.6,10.8
CC(C)CNc1c(N)n(CC(C)C)c(=O)[nH]c1=O,7.3,·,-64.4,-3.0,·,·
COc1cccc(C2C(C#N)=C(N)N(N(C)C)C3=C2C(=O)CC(C)(C)C3)c1OC (centres undefined),·,3.9,·,·,-7.0,4.3
CN1CCC(N(C)CC(=O)Nc2ccc3c(c2)OC(F)(F)O3)CC1,28.8,6.8,59.8*,·,4.2,9.2
CCOC(=O)c1ccc(NC(=O)CSCCC(=O)O)cc1,-8.3,-2.0,0.3,68.0*,-0.4,7.8
O=C1/C(=C/c2ccccn2)SC(=S)N1c1ccc(O)cc1,77.2*,-3.4,30.8,·,2.2,0.7
CSCCC(NC(=O)c1ccc(Cl)cc1Cl)C(=O)NNC(=O)c1ccncc1 (centres undefined),·,5.0,·,·,-1.1,2.5
SMILES,Mcl1 Noxa PPI,MCL1 BIM primary,Mcl1 Bid PPI,Mcl-1 Bim block,GLD-1 TGE inh,Bcl-xL primary
CCN(CC)C(=O)c1cccc(NC(=O)c2ccccc2OCc2c(C)noc2C)c1,·,6.5,·,·,8.1,4.5
CC1(C)CC(=O)C(C=Nc2cccc(/N=C/C3=C(O)CC(C)(C)CC3=O)n2)=C(O)C1,84.7*,·,-19.0,-2.0,·,·
O=C(O)c1cc(O)ccc1NC(=O)C1CCCO1 (centres undefined),·,-0.7,·,·,2.5,-1.1
O=C(O)CCc1nc(-c2ccccc2)no1,23.7,-6.4,7.7,-1.0,3.8,-1.3
Cc1ccc(S(=O)(=O)NCC(C)n2cncn2)cc1 (centres undefined),·,-4.2,·,·,0.6,5.2
N/C(=N\NC(=O)c1ccccc1Cl)c1cc2ccccc2oc1=O,-11.7,11.6,-27.8,0.0,-1.3,3.2

# Screening results (PubChem)
